We go through 40 compounds from PubChem BioAssay (EPA / NIEHS).

SMILES strings stand for the structures. Results filed as inconclusive are left out. Active and inactive are the calls of the source. The calls were made as follows: active = hit-call score of the fitted dose curve at least 0.9, where 1 is the maximum; inconclusive = response in the unintended direction; inactive = score below 0.9.

Chain of Estrogen receptor (Homo sapiens) (P03372 whole entry, looked up, the tested form may be a part): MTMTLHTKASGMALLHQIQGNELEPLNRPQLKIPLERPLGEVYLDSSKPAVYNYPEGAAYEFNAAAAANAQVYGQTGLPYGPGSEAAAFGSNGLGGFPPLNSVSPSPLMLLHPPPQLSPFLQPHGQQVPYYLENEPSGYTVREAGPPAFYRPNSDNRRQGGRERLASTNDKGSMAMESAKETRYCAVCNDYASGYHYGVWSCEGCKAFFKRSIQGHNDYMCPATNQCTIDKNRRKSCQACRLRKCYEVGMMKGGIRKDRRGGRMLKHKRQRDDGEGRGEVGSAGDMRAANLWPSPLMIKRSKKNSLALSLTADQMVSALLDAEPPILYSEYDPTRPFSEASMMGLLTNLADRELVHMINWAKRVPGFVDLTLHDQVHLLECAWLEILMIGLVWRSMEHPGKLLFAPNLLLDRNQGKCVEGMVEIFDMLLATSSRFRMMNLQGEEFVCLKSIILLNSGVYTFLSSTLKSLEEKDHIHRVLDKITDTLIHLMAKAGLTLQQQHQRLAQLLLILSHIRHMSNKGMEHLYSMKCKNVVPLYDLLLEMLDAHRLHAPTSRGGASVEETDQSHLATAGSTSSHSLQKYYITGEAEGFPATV

The target of the assay is Estrogen receptor (Homo sapiens) (UniProt P03372). Description: OT_ER_ERaERa_0480: Odyssey Thera (OT) 8-hour HEK293T Protein-Complementation Assay for Estrogen Receptor-alpha/-alpha Homodimer (AID 2283351).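 Also: rise in fluorescence from reassembled reporter fragments on ERα LBD homodimer in nucleus or whole cell.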 The method, then:
OT_ER_ERaERa_0480 is a cell-based assay that uses HEK293T, a human kidney cell line, with measurements taken at 8 hours after chemical dosing in a 384-well plate.OT_ER_ERaERa_0480 is one of one assay component(s) measured or calculated from the OT_ER_ERaERa_0480 assay. It is designed to make measurements of protein fragment complementation, a form of binding reporter, as detected with fluorescence intensity signals by Protein-fragment Complementation technology.Data from the assay component OT_ER_ERaERa_0480 was analyzed into 1 assay endpoint. This assay endpoint, OT_ER_ERaERa_0480, was analyzed in the positive analysis fitting direction relative to DMSO as the negative control and baseline of activity. Using a type of binding reporter, measures of receptor for gain-of-signal activity can be used to understand the binding at the pathway-level as they relate to the gene ESR1. Furthermore, this assay endpoint can be referred to as a primary readout, because the performed assay has only produced 1 assay endpoint. To generalize the intended target to other relatable targets, this assay endpoint is annotated to the nuclear receptor intended target family, where the subfamily is steroidal.
Protein-fragment complementation assay, or PCA, is a method for the identification and quantification of protein-protein interactions. In the PCA, the proteins of interest ("bait" and "prey") are each covalently linked to fragments of a third protein (e.g. DHFR, which acts as a "reporter"). Interaction between the bait and the prey proteins brings the fragments of the reporter protein in close proximity to allow them to form a functional reporter protein whose activity can be measured. The OT ER alpha / ER alpha assay is a homodimer PCA of the ligand binding domain (amino acids 310-547) of human ER alpha stably expressed in HEK293T cells. […] Fluorescent signal in the basal state of the assay is very low and is primarily punctuate and cytoplasmic. Modulation of this assay is quantified as an increase in mean fluorescence intensity in the nucleus (for agonists) or in the nucleus and cytoplasm (antagonists) relative to vehicle controls, and can be quantified on a high content imaging device or a laser scanning cytometer. The latter instrument is favored for this assay because of the rapid mode of data acquisition, the ability to acquire data from the entire cell population in a well (as opposed to a fraction of the well on the high content devices) and the larger dynamic range typically achieved with this instrument. To assess sensitivity of the ER alpha/ER alpha LBD assay to ligand, cells were treated with the ER agonist 17 beta-estradiol (E2) in 10-point concentration- response format for 8 hours and monitored response on a laser scanning plate cytometer (Acumen eX3; TTP Lab Tech).
As for `CCCCCCCC/C=C\CCCCCCCC(=O)OC[C@@H](O)[C@H]1OC[C@H](O)[C@H]1O`, the call was inactive.

`O=c1[nH]cnc2c1ncn2[C@H]1CC[C@@H](CO)O1`: the call was inactive.

For the compound `Cn1cc[nH]c1=S`, the compound was classed as inactive.

On to `CCOC(N)=O`, for which the outcome was inactive.

As for `CCOc1ccc2[nH]cc(C(=O)NCc3ccccc3)c(=O)c2n1`, the outcome was inactive.

As for `Cc1nc(-c2ccccn2)ncc1C(=O)Nn1cc(C)c2cc(F)ccc21`, the compound was classed as inactive.

Regarding `CNC(C)=O`, the compound was classed as inactive.

For `NNC(=O)c1ccncc1`, the result was inactive.

On to `COc1cc(C(C)C)c2c(c1)S(=O)(=O)N(COc1cc(=O)n3cccc(OCCN4CCCCC4)c3n1)C2=O`, for which the compound was classed as inactive.

`CCCCCOC(C)=O`: the compound was classed as inactive.

Turning to `Cc1ccc(S(=O)(=O)NC(=O)NN2CCCCCC2)cc1`, the outcome was inactive.

Take `c1ccc(C(O[C@@H]2CCCN(CCc3ccc4c(c3)OCO4)C2)c2ccccc2)cc1`: the compound was classed as inactive.

For `C=CN1CCCC1=O`, the outcome was inactive.

Regarding `CCCc1ccccc1`, the compound was classed as inactive.

Consider `CCN(CC)C(=S)SSC(=S)N(CC)CC`, for which the result was inactive.

Consider `CCCCCCOC(=O)CC(CC(=O)OCCCCCC)(OC(=O)CCC)C(=O)OCCCCCC`, for which the call was inactive.

On to `c1ccc2c(c1)-c1cccc3c1c-2cc1ccccc13`, for which the compound was classed as inactive.

Consider `Cc1cccc(O)c1C`, for which the outcome was inactive.

As to `CCCC(CCC)C(=O)O`, the compound was called inactive.

For the compound `CCCCCCCCCC`, the call was inactive.

On to `C=CCc1cc(S(=O)(=O)c2ccc(O)c(CC=C)c2)ccc1O`, for which the call was inactive.

`CC(=O)c1ccccc1`: the result was inactive.

Turning to `CCCCCCCCN(C)C`, the outcome was inactive.

As for `CC(C)CCCCCCOC(=O)C1CCCCC1C(=O)OCCCCCCC(C)C` (stereo not given), the outcome was inactive.

As to `OCCOCCOCCO`, the compound was classed as inactive.

In the case of `O=S1(=O)CCCO1`, the compound was classed as inactive.

For the compound `CCCCCCCC1CCC(=O)O1` (stereo not given), the outcome was inactive.

On to `O=C(O)c1ccc2c(c1)nc(C(=O)NC1CCN(C3CC3)CC1)n2Cc1cc(-c2ccc(Cl)s2)on1`, for which the call was inactive.

Turning to `NC(N)=O`, the compound was classed as inactive.

For `NC(=O)NN=Cc1ccc([N+](=O)[O-])o1`, the result was inactive.

With `OCc1ccccc1`, the compound was classed as inactive.

`CCCCN1C(=O)[C@@H]([C@H](O)C2CCCCC2)NC(=O)C12CCN(Cc1ccc(Oc3ccc(C(=O)O)cc3)cc1)CC2`: the outcome was inactive.

In the case of `OCCNCCO`, the compound was classed as inactive.

Consider `NC(=O)N(O)[C@@H]1COc2cc(OCc3ccccc3)ccc21`, for which the call was inactive.

Regarding `O=C(O)CO`, the compound was called inactive.

With `O=S(=O)(O)c1ccc(N=Nc2c(O)ccc3cc(S(=O)(=O)O)ccc23)cc1`, the compound was called inactive.

For `CC(C)C(=O)Nc1ccc([N+](=O)[O-])c(C(F)(F)F)c1`, the compound was classed as inactive.

As to `CCCCOC(=O)c1ccccc1`, the compound was classed as inactive.

Regarding `NC(=O)N1c2ccccc2C=Cc2ccccc21`, the compound was classed as inactive.

On to `CCCCCCCCCCCCCCO`, for which the compound was called inactive.
